Experimental data from the supplement of paper PMC10338343.
± gives the standard deviation.

How the values were obtained:
[1] = system: MILI (PIWIL2) piRISC loaded with L1MC piRNA (26 nt); experiment: pre-steady-state target cleavage rate (min^-1); guide: L1MC piRNA 5'p-UAACUAAAUACUAUGCAAGCUGUAGG; higher = faster piRNA-guided slicing of the target
In short: (§1)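 With or without 500 nM GTSF1 partner protein, 1 nM active affinity-purified piRISC carrying one synthetic guide was mixed with 0.1 nM transcribed, DNA-blocked target RNA library in HEPES–potassium acetate buffer at 33 °C for 0–8 or 0–960 min. Uncleaved targets were sequenced and normalised to depth and to weakly complementary targets, three trials were pooled, and k3 was capped at 0.0001 min^-1. The pre-steady-state cleavage rate came from a burst-and-steady-state fit.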

[2] = system: EfPiwi piRISC loaded with L1MC piRNA (26 nt); experiment: pre-steady-state target cleavage rate (min^-1); auxiliary factor: 500 nM Ephydatia muelleri Gtsf1; guide: L1MC piRNA 5'p-UAACUAAAUACUAUGCAAGCUGUAGG; MIWI and MILI are mouse PIWI proteins and EfPiwi is from a freshwater sponge; tags in brackets are library labels; higher = faster piRNA-guided slicing of the target
In short: as §1

[3] = auxiliary factor: 500 nM mouse GTSF1
[4] = auxiliary factor: none (no GTSF1)

Sequence	pre-steady-state target cleavage rate [1, 3]	pre-steady-state target cleavage rate [1, 4]	pre-steady-state target cleavage rate [2]
UCCUGGAACAGCAUGCAUAGUUUUUAGUUA	0.0418 ± 0.011	0.00553 ± 0.0023	0.00387 ± 0.0016
UCCUGGAUGAGCUCUGCAUAGUAUUUAGUUA	0.171 ± 0.01	0.0111 ± 0.0033	0.00721 ± 0.0028
UCCUGGAUGUGCUUGCAUAGUAGUUAGUUA	0.0647 ± 0.01	0.0055 ± 0.0027	0.0116 ± 0.0041
UCCUGCUACUGCUUGCAUAGUUUUUAGUUA	0.0524 ± 0.011	0.00424 ± 0.0018	0.00399 ± 0.0017
UCCUCCUAGACCUUGCAUAGUAUUUAGUUA	0.237 ± 0.024	0.00751 ± 0.0025	0.141 ± 0.041
UCCUGGAUGAGCUUGCAUAGUAUUCAGUUA	0.136 ± 0.026	0.00552 ± 0.0023	0.00256 ± 0.0023
UCCUGGAUGUCCUUGCAUAGUAUCUAGUUA	0.12 ± 0.024	0.00287 ± 0.0025	0.00775 ± 0.0043
UCCUGGAUGAGCUUGCAUAGUAAUUAGUUA	0.184 ± 0.018	0.00598 ± 0.0024	0.0154 ± 0.0044
UCCUGGAUCAGCUUGCAUAGUAUUUAGUGUA	0.271 ± 0.023	0.00832 ± 0.0026	0.0168 ± 0.0061
UCCUGGAUCAGCUUGCGUAGUAUUUAGUUA	0.192 ± 0.017	0.0107 ± 0.0029	0.0111 ± 0.0032
UCCUGGAUCAGCUUGCAUAGUAUUUAGUGA	0.237 ± 0.021	0.006 ± 0.0028	0.0182 ± 0.0068
UCCUGGAUCAGCUUGCAUAGUGUUUAGUUA	0.2 ± 0.018	0.00361 ± 0.003	0.0156 ± 0.0035
UCCUGGAUCAGCUUGCAUAGUAUUUAGUCA	0.285 ± 0.019	0.0107 ± 0.0027	0.0102 ± 0.0044
UCCUGGAUGAGCUUGCAUAGUAUCUUAGUUA	0.148 ± 0.017	0.00732 ± 0.0024	0.0147 ± 0.005
UCCUGGUUCAGCAUGCAUAGUAUUUAGUUA	0.199 ± 0.026	0.0092 ± 0.0032	0.0347 ± 0.0092
UCCUGGUACAGCUUGCAUGUAUUUAGUUA	0.0383 ± 0.0075	0.00417 ± 0.0024	0.0036 ± 0.0031
UCCUGCUACAGCUUCCAAAGUAUUUAGUUA	0.112 ± 0.015	0.00347 ± 0.0025	0.00321 ± 0.0019
